# Results filed as inconclusive are left out. Active and inactive are the calls of the source. Calls follow the shape of the dose curve; as a rule, active = well fitted cell-killing curve with a large enough effect; inconclusive = small, poorly fitted or top-dose-only effect; inactive = no such curve, though single readings can be large or run the other way. Where a SMILES comes first, the peptide text is derived from it.
# Experiment: qHTS of pediatric cancer cell lines to identify multiple opportunities for drug repurposing: Primary screen for OHS-50 cells (AID 1347103); also: nearly all actives have a fitted effect of over 40% in size
# Conditions: OHS-50 osteosarcoma viability, CellTiter-Glo luminescence, 48 h; series mostly up to 57.3 µM; activity change, negative = cytotoxic: at the top concentration
# Description: Drug repurposing or repositioning has been offered as a strategy for drug development in oncology programs. This approach has special potential for childhood cancers and other rare or orphan diseases, where the expected return on new drug development has been a disincentive to pharmaceuticals.
# In this project we exploit the poly-pharmacology of drugs to discover new indications via phenotypic screening of a panel of 19 well-characterized cell lines derived from solid tumors seen in children and adolescents. The goal is to identify approved drugs with previously unrecognized anticancer properties that has the potential to reveal new mechanisms and biological processes involved in carcinogenesis or drug resistance. We employed a titration-based paradigm (quantitative high-throughput screening or qHTS), where all compounds were tested at multiple concentrations for their effect on cell viability. Concentration-response curves (CRCs) were derived directly from the primary screen, and both potency and efficacy values were used to identify compounds with robust bioactivity profiles. We screened the NIH Chemical Genomics Center (NCGC) Pharmaceutical Collection (NPC) and Mechanism Interrogation Plate (MIPE) small molecule collections of approved and investigational compounds against these cell lines; and measured metabolically active cells after 48 hours of compound treatment as a proxy for cell viability.
# Assay Submitter: Nathalia J. Martinez, National Center for Advancing Translational Sciences, National Institutes of Health, Rockville, MD, USA; email: natalia.martinez@nih.gov
# [1] Shen, M et al. Quantitative high-throughput phenotypic screening of pediatric cancer cell lines identifies multiple opportunities for drug repurposing. Oncotarget 2017 Dec 19;9(4):4758-4772. PMID 29435139.
# The cells were obtained from University of North Carolina (UNC), Pediatric Preclinical Testing Program (PPT), and Coriell Institute (CI).
# qHTS cell viability assay:
# Cells were assayed in growth media at a density of 500-1,000 cells/well. Five microliters of cells were dispensed into 1,536-well, white, solid-bottom, TC-treated plates (Greiner Bio One) using a multidrop dispenser and incubated at 37 degrees C, 5% CO2, under a humidified atmosphere for 5 hours. Twenty-three nanoliters of compounds and controls (neutral control DMSO or positive control bortezomib at final concentration of 2.3 µM) were subsequently transferred by Kalypsys pintool. For primary screens, the MIPE collection was tested at 11-point dilutions (final concentrations range from 0.78 nM to 46 µM) and the NPC collection at 8-point dilutions (final concentrations range from 0.59 nM to 46 µM). Compounds tested in follow-up screens were assayed at 11-point dilutions. Cells were incubated for 48 hours, followed by addition of 3 µL of CellTiter-Glo (Promega). After a 15 min incubation at room temperature, samples were analyzed for luminescence intensity using a ViewLux High-throughput CCD imager equipped with clear filters.
# Potency is read from the fitted curve at half-maximal effect.
SMILES,"activity change, negative = cytotoxic",Potency
CSCC[C@H](NC(=O)[C@H](Cc1c[nH]c2ccccc12)NC(=O)CCNC(=O)OC(C)(C)C)C(=O)N[C@@H](CC(=O)O)C(=O)N[C@@H](Cc1ccccc1)C(N)=O,5.08% (inactive),
CC1(C)O[C@@H]2C[C@H]3[C@@H]4C[C@H](F)C5=CC(=O)C=C[C@]5(C)[C@@]4(F)[C@@H](O)C[C@]3(C)[C@]2(C(=O)CO)O1,-21.9% (inactive),
CCCc1ccc(OCC(=O)N2CCN(C(=O)COc3ccc(CCC)cc3OC)CC2)c(OC)c1,7.13% (inactive),
CC1CC(=O)NN=C1c1ccc(NCC(C)(C)NCC(O)COc2cc(Cl)ccc2C#N)cc1 (stereo not given),-7.25% (inactive),
CN1CC[C@H](c2c(O)cc(O)c3c(=O)cc(-c4ccccc4Cl)oc23)[C@H](O)C1,,0.276 µM (active)
CO/N=C(/C(=O)N[C@@H]1C(=O)N2C(C(=O)[O-])=C(C[n+]3ccn4ncccc43)CS[C@H]12)c1nsc(N)n1,16% (inactive),
O=C(c1cc(O)c(O)c(O)c1)c1ccc(O)c(O)c1O,,24.6 µM (active)
CCCCCCCC(=O)[O-].CCCCCCCC(=O)[O-].[Zn+2],7.02% (inactive),
CC1(C)O[C@@H]2C[C@H]3[C@@H]4CCC5=CC(=O)C=C[C@]5(C)[C@@]4(F)[C@@H](O)C[C@]3(C)[C@]2(C(=O)CO)O1,7.17% (inactive),
O=C(NO)c1ccccc1,-21.3% [at 116 µM] (inactive),
N#CSCC(=O)O,6.62% (inactive),
COC(=O)c1cc(Cl)ccc1NS(=O)(=O)C(F)(F)F,-6.74% (inactive),
CO[C@@H]1[C@@H](OC)[C@H](C)[C@@](O)(CC(=O)O)O[C@H]1[C@H](C)[C@H]1O[C@@]2(CC[C@@](C)([C@H]3CC[C@@](C)([C@@H]4O[C@@H]([C@H]5O[C@](C)(O)[C@H](C)C[C@@H]5C)C[C@@H]4OC4C[C@H](OC)[C@@H](OC)[C@H](C)O4)O3)O2)C[C@H](O)[C@H]1C (stereo not given in full),,0.389 µM (active)
CCOC(=O)OCC/C(SC(=O)OCC)=C(\C)N(C=O)Cc1cnc(C)nc1N,14.7% (inactive),
NC(=O)NC1N=C([O][Al])NC1=O (stereo not given),16.1% (inactive),
CN1CCC(Nc2ncc3ncnc(Nc4ccc(F)c(Cl)c4)c3n2)CC1,,27.6 µM (active)
O=c1[nH]c(=O)n([C@H]2O[C@H](CO)[C@@H](O)[C@@H]2O)cc1/C=C\Br,13.6% (inactive),
COc1ccc2c(c1)CCCC2=O,15.9% (inactive),
CC(=O)N[C@@H](CCC(N)=O)C(=O)O,14.7% (inactive),
C[C@H]1NCc2cc(-c3ccc4c(=O)c(C(=O)O)cn(C5CC5)c4c3OC(F)F)ccc21,98.8% [at 19.7 µM] (inactive),

SMILES,"activity change, negative = cytotoxic",Potency
N=C(N)c1ccc(OCCCOc2ccc(C(=N)N)cc2)cc1,68.1% (inactive),
Cc1sccc1Br,1.85% (inactive),
O=c1[nH]c2ccccc2c(=O)n1CCCl,10.1% (inactive),
Nc1c(I)cc(I)c(C(=O)N(CCC(=O)O)c2ccccc2)c1I,6.17% (inactive),
O=C(O)CCC(=O)OC[C@@H](NC(=O)C(Cl)Cl)[C@H](O)c1ccc([N+](=O)[O-])cc1,38.5% (inactive),
O=C(O)C1CCC1,8.44% (inactive),
Cc1cccc(OCC(O)CNC(C)(C)C)c1C (stereo not given),-18.6% (inactive),
CCc1cc2cc(OC)c(OC)cc2c(Cc2ccccc2)n1,,21.9 µM (active)
COCCOCC(OC)OC,18.9% (inactive),
CCC(C(=O)NC(=O)NC(C)=O)c1ccccc1 (stereo not given),-12.8% (inactive),
CN1C(=O)c2ccccc2C1=O,9.82% [at 116 µM] (inactive),
CC[C@@]1(O)C(=O)OCc2c1cc1n(c2=O)Cc2c-1nc1ccccc1c2/C=N/OC(C)(C)C,,0.0347 µM (active)
CCOc1ccccc1OCC1CNCCO1 (stereo not given),6.55% (inactive),
CCCCCCCCCCCCCCCCCCNC(=O)OC1CCN(C(=O)OC[C@H](COC(=O)N(Cc2cccc[n+]2CC)C(=O)c2ccccc2OC)OC)CC1,,11 µM (active)
CCCCNc1ccc(C(=O)OCCN(CC)CC)cc1,-16.1% (inactive),
CCCCCC(=O)O[C@]1(C(C)=O)CC[C@H]2[C@@H]3CCC4=CC(=O)CC[C@]4(C)[C@H]3CC[C@@]21C,,15.5 µM (active)
CC(=O)N[C@@H](CO)C(=O)N[C@@H](CC(=O)O)C(=O)N[C@@H](CCCCN)C(=O)N1CCC[C@H]1C(=O)O (Ac-SDKP-OH),7.14% (inactive),
NC(=O)NS(=O)(=O)c1ccc(Cl)cc1,4.57% (inactive),
C[N+]1(CC2COC(c3ccccc3)(c3ccccc3)O2)CCCCC1 (stereo not given),-9.18% [at 19.7 µM] (inactive),
CCOC(=O)c1ccc(NC(=O)CN2CCCCC2)cc1,-17% (inactive),
